# Experimental data as given in ChEMBL document CHEMBL3988442, “University of Dundee, Small-Polar-MMV Screening Library” (2021).
# For some assays here: Results with a measured potency or affinity are listed apart.
# Legend:
# Parameters in all cases: scale not given: direction of the effect not stated beside the values
# [1] = target: Protein translocase subunit SecA (Escherichia coli (strain K12)) (UniProt P10408); assay: Assay to Identify E. coli SecA ATPase Inhibitors; format: functional; settings: 30 µM
# [2] = target: T1, Ubiquitin-activating enzyme e1, putative (Leishmania donovani (strain BPK282A1)) (UniProt E9BSI1); assay: Leishmania donovani Ubiquitin Activating Enzyme (LdE1); format: functional; settings: 30 µM
# T1 sequence (whole entry): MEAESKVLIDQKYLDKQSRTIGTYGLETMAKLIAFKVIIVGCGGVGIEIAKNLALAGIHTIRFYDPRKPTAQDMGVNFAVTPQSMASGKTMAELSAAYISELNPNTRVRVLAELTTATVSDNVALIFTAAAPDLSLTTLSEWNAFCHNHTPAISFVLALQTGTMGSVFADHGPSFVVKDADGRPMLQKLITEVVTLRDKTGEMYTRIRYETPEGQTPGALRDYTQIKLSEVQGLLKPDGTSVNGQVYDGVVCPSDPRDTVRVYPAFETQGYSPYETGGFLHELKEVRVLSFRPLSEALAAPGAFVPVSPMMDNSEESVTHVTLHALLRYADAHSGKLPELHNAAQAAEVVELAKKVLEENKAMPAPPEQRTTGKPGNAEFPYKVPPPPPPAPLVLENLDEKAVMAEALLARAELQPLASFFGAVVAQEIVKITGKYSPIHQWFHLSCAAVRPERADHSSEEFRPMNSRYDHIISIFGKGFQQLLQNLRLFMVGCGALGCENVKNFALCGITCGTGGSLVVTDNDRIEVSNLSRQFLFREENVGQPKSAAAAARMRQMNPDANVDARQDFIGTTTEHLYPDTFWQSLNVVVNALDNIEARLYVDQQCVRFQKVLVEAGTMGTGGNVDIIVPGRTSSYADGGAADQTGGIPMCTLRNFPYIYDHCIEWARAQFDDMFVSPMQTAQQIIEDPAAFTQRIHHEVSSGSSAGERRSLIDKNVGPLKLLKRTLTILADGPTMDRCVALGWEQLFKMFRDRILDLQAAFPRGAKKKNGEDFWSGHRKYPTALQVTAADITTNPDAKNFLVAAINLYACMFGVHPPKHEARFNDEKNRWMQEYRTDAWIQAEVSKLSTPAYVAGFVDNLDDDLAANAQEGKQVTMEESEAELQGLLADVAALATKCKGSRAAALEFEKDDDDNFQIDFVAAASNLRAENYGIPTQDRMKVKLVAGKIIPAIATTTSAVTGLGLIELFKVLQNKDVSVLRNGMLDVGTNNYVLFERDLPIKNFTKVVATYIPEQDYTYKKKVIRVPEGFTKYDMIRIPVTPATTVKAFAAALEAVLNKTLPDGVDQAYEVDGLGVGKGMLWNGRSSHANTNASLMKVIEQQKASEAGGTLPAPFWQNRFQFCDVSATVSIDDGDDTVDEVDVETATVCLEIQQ
# [3] = target: AMP-activated protein kinase, AMPK (Homo sapiens) (UniProt P54646+O43741+P54619+Q9UGJ0+Q9Y478+Q13131+Q9UGI9); assay: AMP-dependent Kinase enzyme assay. An in vitro enzyme assay that detects ADP turnover that is directly proportional to AMPK activity. This uses naive AMPK that is activated during the assay with MK-8722; format: functional; settings: 30 µM
# [4] = target: Sialic acid-binding Ig-like lectin 9 (Homo sapiens) (UniProt Q9Y336); assay: Hs-Siglec9 ALPHAscreen SOP 20170721; settings: 10 µM
# Trypanosoma cruzi = assay: Trypanosoma cruzi phosphomannomutase and mannose-1-phosphate guanylyltransferase assay; format: functional; settings: 10 µM
# [5] = target: T2, Arginase-2, mitochondrial (Homo sapiens) (UniProt P78540); assay: in vitro enzyme assay to detect the production of urea directly proportional to the activity of Arginase II; format: functional; settings: 33.3 µM; note: in the data most compounds retested in dose-response had high values
# T2 sequence (whole entry): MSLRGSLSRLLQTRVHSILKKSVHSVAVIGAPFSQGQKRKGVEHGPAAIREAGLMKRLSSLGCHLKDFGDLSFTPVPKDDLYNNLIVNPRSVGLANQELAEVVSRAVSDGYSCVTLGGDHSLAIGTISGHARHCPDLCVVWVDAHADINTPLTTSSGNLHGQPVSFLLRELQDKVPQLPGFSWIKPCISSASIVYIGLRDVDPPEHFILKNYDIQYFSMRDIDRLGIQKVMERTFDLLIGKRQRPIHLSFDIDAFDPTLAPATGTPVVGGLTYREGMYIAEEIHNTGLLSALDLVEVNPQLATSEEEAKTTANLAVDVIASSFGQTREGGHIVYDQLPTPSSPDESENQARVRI
# [6] = target: T3, Proteasome subunit beta (Trypanosoma cruzi) (UniProt O96673); assay: Trypanosoma cruzi proteasome chymotrypsin-like activity (TcProtChymo) assay.; note: in the data most compounds retested in dose-response had high values; format: functional; settings: 9.37 µM
# T3 sequence (whole entry): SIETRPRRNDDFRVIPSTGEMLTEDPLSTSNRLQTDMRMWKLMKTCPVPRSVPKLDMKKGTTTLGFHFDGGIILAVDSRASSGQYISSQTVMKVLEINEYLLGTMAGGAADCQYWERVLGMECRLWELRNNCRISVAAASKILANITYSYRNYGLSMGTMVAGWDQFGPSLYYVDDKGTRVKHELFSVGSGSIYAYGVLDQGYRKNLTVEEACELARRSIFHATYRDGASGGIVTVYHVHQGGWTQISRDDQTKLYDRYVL
# Homo sapiens = organism: Homo sapiens; assay: To identify inhibition of the IFN signalling (Jak-Stat) pathway via expression of an eGFP reporter gene under the control of an IFN-stimulated response element (ISRE) containing MxA promoter.; format: functional; settings: 30 µM
# [7] = target: T4, Tyrosyl-tRNA synthetase, putative (Trypanosoma cruzi (strain CL Brener)) (UniProt Q4DSP6); assay: Trypanosoma cruzi tyrosyl tRNA synthetase (TcYRS) _High Tyrosine SOP; format: functional; settings: 30 µM; note: in the data most compounds retested in dose-response had high values
# T4 sequence (whole entry): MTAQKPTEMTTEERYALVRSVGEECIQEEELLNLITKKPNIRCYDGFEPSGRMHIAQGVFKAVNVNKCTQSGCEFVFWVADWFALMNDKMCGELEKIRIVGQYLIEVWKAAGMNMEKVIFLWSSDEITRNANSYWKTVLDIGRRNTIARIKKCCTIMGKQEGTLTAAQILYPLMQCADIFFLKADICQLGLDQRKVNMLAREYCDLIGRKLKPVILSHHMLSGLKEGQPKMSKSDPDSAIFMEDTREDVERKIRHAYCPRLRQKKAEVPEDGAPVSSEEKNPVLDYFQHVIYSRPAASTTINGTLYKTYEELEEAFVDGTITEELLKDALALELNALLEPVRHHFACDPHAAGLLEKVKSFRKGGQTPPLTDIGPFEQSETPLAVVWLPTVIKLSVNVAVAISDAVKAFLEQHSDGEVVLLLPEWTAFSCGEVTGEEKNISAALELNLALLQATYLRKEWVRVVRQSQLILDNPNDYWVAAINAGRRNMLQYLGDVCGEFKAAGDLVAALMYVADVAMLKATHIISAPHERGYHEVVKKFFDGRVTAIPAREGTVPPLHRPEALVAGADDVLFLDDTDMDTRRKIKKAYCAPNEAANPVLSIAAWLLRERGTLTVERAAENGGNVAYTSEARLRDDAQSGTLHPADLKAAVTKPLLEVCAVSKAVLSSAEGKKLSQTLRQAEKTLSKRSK
# [8] = target: T4, Tyrosyl-tRNA synthetase, putative (Trypanosoma cruzi (strain CL Brener)); assay: Trypanosoma cruzi tyrosyl tRNA synthetase (TcYRS) SOP; format: functional; settings: 30 µM
# [9] = target: Chromo domain-containing protein 1 (Saccharomyces cerevisiae (strain ATCC 204508 / S288c) (Baker's yeast)) (UniProt P32657); assay: ScCHD-1 Enzyme Inhibition Assay; format: functional; settings: 30 µM; note: in the data most compounds retested in dose-response had high values
# Chain of Chromo domain-containing protein 1 (Saccharomyces cerevisiae (strain ATCC 204508 / S288c) (Baker's yeast)) (P32657 whole entry, the tested form may be a part): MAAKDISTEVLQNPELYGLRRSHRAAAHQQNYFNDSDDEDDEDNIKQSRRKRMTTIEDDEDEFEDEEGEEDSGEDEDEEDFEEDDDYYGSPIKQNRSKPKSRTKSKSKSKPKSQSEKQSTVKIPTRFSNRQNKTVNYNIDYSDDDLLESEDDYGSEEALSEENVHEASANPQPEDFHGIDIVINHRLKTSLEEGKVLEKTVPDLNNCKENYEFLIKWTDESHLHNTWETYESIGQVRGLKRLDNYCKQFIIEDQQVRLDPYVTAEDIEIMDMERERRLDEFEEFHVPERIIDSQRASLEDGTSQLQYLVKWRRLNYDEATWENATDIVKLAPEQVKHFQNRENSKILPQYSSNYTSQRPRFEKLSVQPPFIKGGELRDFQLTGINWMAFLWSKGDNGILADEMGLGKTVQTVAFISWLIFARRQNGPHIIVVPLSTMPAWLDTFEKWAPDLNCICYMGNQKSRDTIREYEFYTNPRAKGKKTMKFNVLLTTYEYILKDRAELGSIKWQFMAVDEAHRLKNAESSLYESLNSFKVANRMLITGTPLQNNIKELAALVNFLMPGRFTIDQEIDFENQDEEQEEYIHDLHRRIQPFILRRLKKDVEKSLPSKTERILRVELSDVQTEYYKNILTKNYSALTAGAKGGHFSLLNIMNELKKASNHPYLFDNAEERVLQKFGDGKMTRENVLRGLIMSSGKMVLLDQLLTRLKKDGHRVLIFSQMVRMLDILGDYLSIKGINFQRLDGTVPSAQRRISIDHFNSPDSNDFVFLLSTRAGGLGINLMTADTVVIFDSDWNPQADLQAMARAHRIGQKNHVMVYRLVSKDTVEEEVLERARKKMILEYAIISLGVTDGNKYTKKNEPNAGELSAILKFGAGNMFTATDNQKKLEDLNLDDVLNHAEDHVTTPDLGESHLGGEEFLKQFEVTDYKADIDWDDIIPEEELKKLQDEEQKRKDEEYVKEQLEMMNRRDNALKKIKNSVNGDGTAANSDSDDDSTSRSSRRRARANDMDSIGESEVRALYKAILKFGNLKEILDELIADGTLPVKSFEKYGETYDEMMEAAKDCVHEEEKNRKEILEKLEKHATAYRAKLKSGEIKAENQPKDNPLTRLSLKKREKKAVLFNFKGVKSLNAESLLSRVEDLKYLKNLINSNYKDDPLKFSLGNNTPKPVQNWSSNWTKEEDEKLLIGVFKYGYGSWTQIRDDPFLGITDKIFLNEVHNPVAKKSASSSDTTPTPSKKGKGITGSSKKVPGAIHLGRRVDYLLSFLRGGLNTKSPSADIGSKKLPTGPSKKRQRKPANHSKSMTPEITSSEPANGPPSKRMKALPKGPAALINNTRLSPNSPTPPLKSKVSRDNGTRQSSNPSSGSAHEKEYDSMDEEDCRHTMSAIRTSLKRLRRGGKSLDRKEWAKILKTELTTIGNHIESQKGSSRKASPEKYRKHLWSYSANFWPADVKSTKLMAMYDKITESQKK
# Chain of Protein translocase subunit SecA (Escherichia coli (strain K12)) (P10408 whole entry): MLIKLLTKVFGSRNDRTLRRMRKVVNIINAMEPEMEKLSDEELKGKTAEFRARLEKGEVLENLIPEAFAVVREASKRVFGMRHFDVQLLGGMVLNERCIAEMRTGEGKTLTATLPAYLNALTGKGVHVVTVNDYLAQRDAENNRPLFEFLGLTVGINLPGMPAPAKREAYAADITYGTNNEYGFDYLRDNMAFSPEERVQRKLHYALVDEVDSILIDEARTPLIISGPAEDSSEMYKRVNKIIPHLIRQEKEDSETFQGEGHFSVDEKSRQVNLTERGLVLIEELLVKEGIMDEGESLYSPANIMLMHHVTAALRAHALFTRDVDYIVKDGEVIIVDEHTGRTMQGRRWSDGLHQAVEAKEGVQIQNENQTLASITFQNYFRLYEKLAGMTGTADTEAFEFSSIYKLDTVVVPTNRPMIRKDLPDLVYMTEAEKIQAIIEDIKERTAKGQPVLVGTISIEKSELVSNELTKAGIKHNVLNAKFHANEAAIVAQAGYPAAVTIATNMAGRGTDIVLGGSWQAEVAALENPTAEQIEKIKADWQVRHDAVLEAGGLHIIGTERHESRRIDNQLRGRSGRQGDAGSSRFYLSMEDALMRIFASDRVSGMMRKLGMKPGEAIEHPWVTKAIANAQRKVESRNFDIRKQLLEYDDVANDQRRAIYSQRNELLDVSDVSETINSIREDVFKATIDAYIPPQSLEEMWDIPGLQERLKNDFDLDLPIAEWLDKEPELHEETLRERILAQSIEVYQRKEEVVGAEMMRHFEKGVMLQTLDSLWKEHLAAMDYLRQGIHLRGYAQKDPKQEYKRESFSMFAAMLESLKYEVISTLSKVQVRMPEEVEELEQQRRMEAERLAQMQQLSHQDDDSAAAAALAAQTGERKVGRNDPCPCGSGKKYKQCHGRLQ
# Chain of Sialic acid-binding Ig-like lectin 9 (Homo sapiens) (Q9Y336 whole entry): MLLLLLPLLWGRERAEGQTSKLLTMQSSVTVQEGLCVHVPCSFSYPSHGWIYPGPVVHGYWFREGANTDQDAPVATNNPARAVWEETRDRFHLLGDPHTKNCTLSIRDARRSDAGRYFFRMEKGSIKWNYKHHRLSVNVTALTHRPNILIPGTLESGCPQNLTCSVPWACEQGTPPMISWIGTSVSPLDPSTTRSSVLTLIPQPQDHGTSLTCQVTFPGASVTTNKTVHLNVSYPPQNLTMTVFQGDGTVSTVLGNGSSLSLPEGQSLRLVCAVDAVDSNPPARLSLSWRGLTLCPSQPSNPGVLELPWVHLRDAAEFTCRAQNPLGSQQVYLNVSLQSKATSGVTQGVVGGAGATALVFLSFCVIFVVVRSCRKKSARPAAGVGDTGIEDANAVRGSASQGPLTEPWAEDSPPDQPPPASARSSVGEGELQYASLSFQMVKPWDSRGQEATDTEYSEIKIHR
SMILES,Percent Effect [1],Percent Effect [2],Percent Effect [3],Percent Effect [4],Percent Effect (Trypanosoma cruzi),Percent Effect [5],Percent Effect [6],Percent Effect (Homo sapiens),Percent Effect [7],Percent Effect [8],Percent Effect [9]
c1cncc(C2COC3(CCN(CC4CC4)CC3)C2)c1 (configuration not stated),-5.88%,5.41%,0.748%,-4.23%,-1.17%,4.58%,12.9%,-13.5%,8.91%,1.22%,-3.69%
Cc1nnc(NC(=O)NCc2cccnc2N(C)C)s1,-3.62%,13%,-1.32%,4.98%,5.24%,4.27%,11.2%,4.88%,6.8%,21.9%,-9.15%
COc1c(C2CCCN2C(=O)c2cc(Cl)c[nH]2)c(C)nn1C (configuration not stated),-5.79%,5.41%,4.66%,-0.555%,-0.781%,2.08%,4.31%,-1.4%,9.9%,-3.66%,-3.93%
CN(Cc1ccc(F)cc1)C(=O)NCC1(N2CCOCC2)CCSC1 (configuration not stated),2.92%,16.2%,-0.11%,22.3%,2.12%,1.43%,15.9%,14.5%,3.7%,17.1%,-8.64%
CC(C)c1ncc2c(n1)CN(Cc1nc(-c3ccoc3)no1)CC2,-2.65%,10.8%,-16.9%,5.18%,0.0929%,-0.185%,6.46%,12.5%,9.9%,3.66%,11.7%
CCOc1cccc2c1OCC(C(=O)NS(=O)(=O)Cc1ccccc1)=C2,-2.71%,0%,1.17%,-4.5%,-8.59%,24.9%,2.52%,24.4%,-10.3%,-6.17%,-6.55%
Cc1cc2c(=O)n3c(nc2s1)CCN(Cc1ccncc1)CC3,2.21%,4.05%,13.8%,-10.1%,-4.94%,5.8%,4.21%,19.7%,3.23%,9.09%,-10.3%
COc1ccc(CN2CC[C@@H](O)[C@@H]2Cc2ccccc2)cc1,-7.82%,-1.33%,7.1%,-1.98%,-0.589%,-6.16%,0.924%,9.5%,-3.17%,-2.56%,-5.37%
CN(C)CCO[C@@H]1CC[C@H]2[C@H]1OCCN2C(=O)COc1ccccc1,-2.92%,0%,-3.78%,3.69%,-0.88%,-27.1%,17.7%,8.7%,-1.08%,0%,1.68%
Cc1cc(C2CCCN2CCCc2nc3ccccc3o2)on1 (configuration not stated),0.895%,5.41%,-3.23%,0.643%,-3.87%,21.6%,1.62%,2.07%,4.43%,6.17%,-3.04%
CCN(CC)C(=O)c1nnn(Cc2ccccc2)c1OC,-6.72%,-1.33%,3.11%,2.1%,-4.52%,-4.05%,8.32%,-11.4%,6.35%,5.13%,-1.8%
Cc1ccc(F)cc1NC(=O)NCC(C)N1CCOCC1 (configuration not stated),-1.78%,18.9%,0.541%,-0.431%,0.391%,1.25%,9.55%,14.3%,11.9%,18.3%,3.74%
O=C(c1cccn2ccnc12)N1CCCN(c2cccnn2)CC1,-3.74%,-5.2%,6.04%,5.27%,4.8%,1.9%,-0.404%,-11.5%,0.952%,2.35%,-10.1%
CCCNCc1cn(C)nc1-c1cccnc1,-2.45%,-2.7%,1.1%,-2.38%,-6.55%,1.74%,11.8%,-8%,0%,1.24%,1.57%
CCc1ccc(S(=O)(=O)Nc2cn(C)cc(Br)c2=O)cc1,-3.35%,5.41%,-3.87%,18.4%,4.25%,-0.952%,11.6%,6.27%,2.65%,12.2%,-5.04%
CC(C)C(=O)NCCCn1ncc2c(Cl)cccc21,-4.7%,10.4%,1.13%,17.2%,5.61%,-8.28%,4.33%,-1.52%,5.38%,11.1%,-3.62%
CC(C)c1csc(C2CCCN(C(=O)Cn3ccccc3=O)C2)n1 (configuration not stated),-2.92%,2.63%,1.07%,-4.27%,8.27%,-1.92%,3.68%,10.9%,0.49%,9.76%,-9.15%
CN(Cc1ccc(Cl)s1)C1CCCN(c2cccnn2)C1 (configuration not stated),-0.186%,-18.4%,14.3%,0.257%,1.27%,15.4%,7.19%,10.5%,9.57%,10.4%,-1.67%
Cc1ncnc2c1CCN(Cc1ccc3c(c1)OCO3)CC2,-2.54%,13.7%,-1.53%,8.83%,3.97%,1.2%,6.08%,-10.2%,3.12%,11.1%,-2.7%
CCOc1cccc(C(C)NC(=O)N2CCC(C(N)=O)CC2)c1 (configuration not stated),-2.51%,2.7%,-1.93%,5.06%,-1.93%,-0.952%,3.97%,14.3%,3.7%,9.76%,-1.95%
Cc1ccccc1N1CCCN(C(=O)CCCS(N)(=O)=O)CC1,-0.353%,8.22%,25.9%,2.05%,-8.62%,2.73%,23.8%,28.3%,3.23%,2.5%,-13.8%
CCc1nc(CC(=O)N2CCN(c3cnccn3)CC2)cs1,-4.23%,16.5%,1.43%,5.88%,1.95%,1.94%,0.343%,11.8%,1.04%,17.7%,-26.3%
